# Shown are actives, neighbours in structure and some others; about 3.3% of the full set was active somewhere.
# LmPK inhibitor: LmPK (Leishmania mexicana) enzyme inhibition; purified LmPK, Kinase-Glo ATP luminescence, 1 h; Potency, µM (top dose mostly 57.5 µM), for inactives: top-dose activity change, negative = inhibition, usual class: inhibitors; 0.37% of 290,000 active; AID 1721; further: on the % scale 0 is the no-effect control and ±100 the full control effect
# Target sequence (Q27686 whole entry, looked up): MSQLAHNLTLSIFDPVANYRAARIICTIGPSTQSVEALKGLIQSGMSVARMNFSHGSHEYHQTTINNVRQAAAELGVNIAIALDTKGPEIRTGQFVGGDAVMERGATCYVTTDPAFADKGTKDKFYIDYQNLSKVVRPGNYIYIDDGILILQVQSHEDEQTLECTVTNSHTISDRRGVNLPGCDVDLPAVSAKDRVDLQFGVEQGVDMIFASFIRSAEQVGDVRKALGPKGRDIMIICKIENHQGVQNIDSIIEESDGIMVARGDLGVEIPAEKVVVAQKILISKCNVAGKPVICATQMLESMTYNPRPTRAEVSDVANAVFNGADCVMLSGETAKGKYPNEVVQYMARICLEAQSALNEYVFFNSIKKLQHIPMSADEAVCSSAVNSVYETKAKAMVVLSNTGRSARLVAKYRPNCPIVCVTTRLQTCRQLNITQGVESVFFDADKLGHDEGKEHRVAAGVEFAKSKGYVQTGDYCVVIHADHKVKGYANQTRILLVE
#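 0.1 nM LmPK, 0.5 mM PEP, 0.1 mM ADP; 50 mM imidazole pH 7.2, 7 mM MgCl2, 50 mM KCl; 1 h RT. Kinase-Glo luminescence readout, normalized to no-enzyme (full inhibition) and uninhibited wells.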
# NS1 function inh: blocks influenza NS1 protein function | Potency, µM (top dose mostly 46.1 µM), inactives show at the top dose activity, positive = more growth | 0.4% of 270,000 active | AID 2326; calls by dose curve; further: actives are rising curves; nearly all actives have a fitted effect of over 50% in size
#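 Read-out: OD600 growth recovery of NS1-expressing budding yeast. Cells grown overnight at 30C in -URA glucose medium, washed, resuspended and diluted 1:100 in 2% galactose assay medium, pH 6.0. Same strain lacking NS1 served as positive control.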
# SARS PLpro yeast: blocks SARS-CoV papain-like protease in a yeast assay | Potency, µM (top dose mostly 32.9 µM), inactives show at the highest dose activity, positive = growth rescue, most hits filed as activators | AID 485353 | S. cerevisiae expressing SARS-CoV PLpro, growth rescue | 0.19% of 330,000 active; calls by dose curve; further: 0% is about no effect; nearly all actives have a fitted effect of over 55% in size
# Tb PYK inh: T. brucei pyruvate kinase inhibition; AID 624173; TbPYK enzyme, Kinase-Glo Plus ATP luminescence, 45 min; Potency, µM (titrated, usually from 76.8 µM), for inactives: at the top dose activity, negative = inhibition, usual class: inhibitors; 0.12% of 410,000 active; Q57TT1; further: on the % scale 0 is the no-effect control and ±100 the full control effect; nearly all actives have a fitted effect of over 50% in size
#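 Glycolytic pyruvate kinase of T. brucei was incubated with substrate, test compound and 130 uM ADP for 45 minutes at room temperature. Luminescent Kinase-Glo Plus signal was measured after 10 minutes.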
# RE007 growth inh: less growth of the S. pombe RE007 Vpr strain; S. pombe RE007 Vpr strain, BacTiter-Glo ATP luminescence, 24 h; Potency, µM (doses to about 92.2 µM), for the others: at the top dose activity change, negative = less growth, hits mostly inhibitors; 0.21% of 360,000 active; active means well fitted falling curve with a large enough effect; inconclusive means small, poorly fitted or top-dose-only effect; inactive means no such curve, though single readings can be large or run the other way; further: on the % scale 0 is the no-effect control and ±100 the full control effect; nearly all actives have a fitted effect of over 50% in size
#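 Fission yeast RE007 carrying one integrated HIV-1 vpr copy, seeded at OD 0.01 in PMG+AL medium with 23 nL pinned compound. Grown 24 h at 30 degrees; viability read by BacTiter-Glo luminescence after 5 min.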
# Sm TGR block: blocks Schistosoma mansoni thioredoxin glutathione reductase | Q962Y6 | purified TGR, DTNB reduction, TNB absorbance 405 nm | Potency, µM (doses to about 114 µM), for inactives: top-dose activity change, negative = inhibition, most hits filed as inhibitors | 3% of 360,000 active | AID 485364; further: on the % scale 0 is the no-effect control and ±100 the full control effect; nearly all actives have a fitted effect of over 60% in size
#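 Kinetic colorimetric format: TGR-catalysed, NADPH-driven DTNB reduction monitored via TNB absorbance. Enzyme dispensed at 20 nM; compound exposure 15 min at room temperature before reaction start.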
# * hit, by the source's call; ? = inconclusive; / = no result shown; ! = a repeat was not active; [ ] = remark or other dose. Unless noted, the call rests on the fitted dose curve; in most records, active means well fitted curve in the direction sought with a large enough effect; inconclusive means small, poorly fitted or top-dose-only effect, or another doubt; inactive means no such curve, though single readings can be large; an effect the other way counts as inactive or inconclusive. Potency means the concentration at half of the fitted maximal effect.
SMILES,LmPK inhibitor,NS1 function inh,SARS PLpro yeast,Tb PYK inh,RE007 growth inh,Sm TGR block
C/C=C(/CC[C@@H](C)[C@H]1CCC2C3=CC[C@H]4[C@H](C)[C@@H](O)CC[C@]4(C)C3CC[C@@]21C)C(C)C (stereo partly drawn),/,/,/,0%,/,/
NS(=O)(=O)c1ccc(NC(=S)NC(=O)c2ccco2)cc1,5%,4%,-3%,2%,-11%,56µM*
Cn1cnc([N+](=O)[O-])c1S(=O)(=O)c1cccc(Cl)c1,-1%,-40%,-40%,-6%,-5%,0.28µM*
CCN(Cc1ccccc1)C(=O)Nc1ccc2c(c1)N(C)C(=O)c1ccccc1S2,/,/,/,-1%,/,-13%
COc1ccccc1-n1c(C)nnc1SCC(=O)Nc1cccc(C(C)=O)c1,-3%,-1%,-2%,-1%,-1%,0%
CC(=O)N1CCN(CC(=O)Nc2ccc(Cl)c(S(=O)(=O)N(C)C)c2)CC1,-3%,-7%,1%,-5%,15%,-8%
CCCCNC(=O)c1nc(-c2cccnc2OC)oc1-c1ccc(Cl)cc1,/,/,/,/,-2%,/
O=C(c1ccccc1)N(Cc1cccc(Br)c1)C1CCS(=O)(=O)C1 (stereo not drawn),2%,6%,14%,-12%,-10%,6%
O=C1NC2=C(CCc3ccccc32)C(c2ccc(Br)cc2)N1 (stereo not drawn),-1%,-1%,2%,-11%,6%,50µM*
O=C1CC(N2CCN(C/C=C/c3ccccc3)CC2)C(=O)N1Cc1ccc(N2CCCC2=O)cc1 (stereo not drawn),-8%,-14%,-7%,2%,-26%,-30%
S=C(Sc1ccc(Cl)cc1)Sc1ccc(Cl)cc1,1%,9%,-15%,/,/,2µM*
O=[N+]([O-])c1cc([As](=O)(O)O)ccc1O,/,/,1%,4%,-2%[18.4 µM],32µM*
Cc1oc(-c2cccs2)nc1CS(=O)CC(=O)NC1CCCCCC1 (stereo not drawn),6%,?,-7%,-12%,-5%,18µM*
O=C1c2sc3nc4n(c(=O)c3c2CCC1Br)CCCCC4 (stereo not drawn),28µM*,-25%,-15%,?,2%,?
Cn1cnc([N+](=O)[O-])c1Sc1ccc(Br)cc1,-3%,-11%,8%,3%,12%,22µM*
O=C(C=Cc1ccccn1)c1ccccc1,/,/,/,4%,25µM*,/
CC(=O)N1CCN(c2nc(-c3ccco3)c3c(c2C#N)CC(C)(C)SC3)CC1,5%,16%,-8%,-15%,6%,11µM*
COc1cccc(CNC(=O)Cn2nc(N3CCN(c4ccccc4OC)CC3)ccc2=O)c1,/,/,/,1%,/,11%
Cc1[nH]n(-c2nc(-c3ccccc3)cc(=O)[nH]2)c(=O)c1CCO,-10%,/,1%,-12%,4%,-2%
C[C@H](NC(=O)[C@@H]1Cc2ccccc2CN1C(=O)OC(C)(C)C)C(=O)NCc1ccco1,-10%,8%,2%,-3%,9%,40µM*
Cc1oc(-c2ccc(Cl)cc2)[n+]([O-])c1C,-4%,-166%,-39%,2%,-20%,50µM*
Cc1ccc(-c2nc(S(=O)(=O)c3ccc(C)cc3)c(N(C)C)o2)cc1,0%,-5%,5%,42%,11%,2.5µM*
Cc1nonc1CN(C)C(=O)c1cc(COc2ccc(F)cc2Cl)on1,-1%,-19%,4%,1%,2%,0%
CCOc1ccc(CNC(=O)Cc2ccc(NC(=O)N3CCSc4ncccc43)cc2)cc1,/,/,/,7%[15.4 µM],/,1%
N#Cc1cccc(NC(=S)Nc2ccccc2)c1,1%,0%,0%,-5%,-4%,50µM*
SMILES,LmPK inhibitor,NS1 function inh,SARS PLpro yeast,Tb PYK inh,RE007 growth inh,Sm TGR block
CCOc1ccccc1NC(=O)CSc1nc2c(oc3ccccc32)c(=O)n1-c1ccc(F)cc1,/,/,/,1%,/,7%
CCN(CC)CCCNC(=O)c1ccc2nc(CCc3ccccc3)oc2c1,/,/,/,-7%,/,3%
CCOC(=O)N1CCN(C(=O)CSCC(=O)N=c2sc3cc(OC)ccc3n2C)CC1,/,-2%,/,-5%,-5%,/
O=C1CCCN1CCC1CCN(C2CC(=O)N(Cc3ccc(N4CCCC4=O)cc3)C2=O)CC1 (stereo not drawn),3%,-8%,-16%,2%,?,18µM*
CN(Cc1ccco1)S(=O)(=O)c1nnc(NC(=O)c2cccc(Cl)c2)s1,5%,-6%,2%,?,-1%,7.9µM*!
Cc1onc(-c2c(Cl)cccc2Cl)c1C(=O)NNc1ccccc1,5%,-5%,0%,-6%,220%,50µM*
Cc1ccc(-c2csc(N3CCC(C(N)=O)CC3)n2)cc1,/,/,-6%,-8%,/,-3%
COc1ccc(C(=O)N2CCCCCC2)cc1OC1CCN(C(C)=O)CC1,6%,0%,-1%,8%,20%,0%
O=C(Nc1cccc(-c2nn[nH]n2)c1)c1cccs1,-5%,-5%,-2%,-12%,-2%,0%
Cc1oc(S(=O)(=O)N2CCCCC2)cc1NC(=O)Nc1ccc(Cl)cc1,5%,-3%,-1%,6%,8%,35µM*
CCOC(=O)c1cc2c(=O)n3ccccc3nc2n(Cc2ccco2)c1=NC(=O)c1cccc(Br)c1,/,/,/,-8%,/,2.2µM*
COc1ccc(OC)c(NC2=C(c3ccccc3)C(=O)c3ccccc32)c1,/,/,/,-7%,/,35µM*
CCOC(=O)/C=C/C(=O)Nc1ccc(S(=O)(=O)N(C)c2ccccc2)cc1,2%,/,-2%,4%,3%,40µM*
CC1(C)CC(=O)C2=C(C1)OC1=C(C(=O)CC(C)(C)C1)C2c1ccc(O)cc1O,4%,-84%,-23%,40µM*,?,22µM*
COc1cccc(N2CCN(C3CC(=O)N(c4ccc(Cl)c(Cl)c4)C3=O)CC2)c1 (stereo not drawn),-4%,2%[9.22 µM],-25%,1%,35µM*,?
CC(C)COc1ccc(C(=O)OCCN2CCCCC2)cc1,2%,8%,-2%,4%,-15%,5%
COc1cccc2c1NC(C(=O)O)C1CC=CC21 (stereo not drawn),-13%,4%,1%,?,6%,7.1µM*
CCC1CCCCN1CC(=O)N1CCCc2c1c(=O)oc1ccc(OCc3ccccc3)cc21 (stereo not drawn),/,/,/,-2%,/,-3%
O=C(O)c1cn(C2CC2)c2cc(N3CCNCC3)c(F)cc2c1=O,/,/,/,2%[33.2 µM],/,/
Cc1cccc(NC(=O)Cn2c(=O)n(CC3CCC(C(=O)NCCc4ccccc4)CC3)c(=O)c3ccccc32)c1 (stereo not drawn),/,/,/,-2%,/,0%
